Source: PubChem BioAssay (EPA / NIEHS)
Active and inactive are the calls of the source. Rule for the calls: active = hit-call score of the fitted dose curve at least 0.9, where 1 is the maximum; inactive = score below 0.9.

Key:
Conditions in all cases: mRNA level, 48 h; actives raise or lower the signal
[1] = read-out: Cyclin D1 (CCND1), CCND1 (gene 595); assay: LTEA_HepaRG_CCND1: Life Technologies and Expression Analysis (LTEA) Assay for Cyclin D1 (CCND1) using HepaRG (AID 2283451);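 for AC50: TaqMan qRT-PCR transcript level normalised to ACTB GAPDH and POLR2A housekeeping genes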
Procedure, shortened: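 HepaRG plated 48 h, medium switched to serum-free induction medium, chemicals added in duplicate (top 100 uM, half-log steps, 0.5% DMSO) for 48 h, cells lysed, RNA measured by TaqMan qRT-PCR.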

[2] = read-out: catalase (CAT), CAT (gene 847); assay: LTEA_HepaRG_CAT: Life Technologies and Expression Analysis (LTEA) Assay for catalase (CAT) using HepaRG (AID 2283452)
Procedure, shortened: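 Expression of CAT was quantified by TaqMan qRT-PCR with ACTB/GAPDH/POLR2A normalization after 48 h chemical exposure of HepaRG. Eight-point half-log series, top 100 uM, in 0.5% DMSO; gain or loss fitted against vehicle.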

[3] = read-out: flavin-containing dimethylaniline monooxygenases 3 (FMO3), FMO3 (gene 2328); assay: LTEA_HepaRG_FMO3: Life Technologies and Expression Analysis (LTEA) Assay for flavin-containing dimethylaniline monooxygenases 3 (FMO3) using HepaRG (AID 2283453);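 for AC50: FMO3 transcript by TaqMan qRT-PCR normalized to ACTB GAPDH and POLR2A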
Procedure, shortened: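 HepaRG, 48 h exposure, 8-pt half-log series from 100 uM, 0.5% DMSO vehicle, duplicates; FMO3 transcript by Fluidigm TaqMan qRT-PCR, housekeeping-normalized; gain/loss fit vs DMSO.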

[4] = read-out: Cytochrome P450 (CYP1A1), CYP1A1 (gene 1543); assay: LTEA_HepaRG_CYP1A1: Life Technologies and Expression Analysis (LTEA) Assay for Cytochrome P450 (CYP1A1) using HepaRG (AID 2283454)
Procedure, shortened: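 HepaRG, 48 h post-plating switched to serum-free induction medium; 8-pt conc-response (top 100 uM, half-log, 0.5% DMSO), duplicates, 48 h. Lysis in RLT, TaqMan qRT-PCR for CYP1A1; gain or loss vs DMSO.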

[5] = read-out: CFLAR gene, CFLAR (gene 8837); assay: LTEA_HepaRG_CFLAR: Life Technologies and Expression Analysis (LTEA) Assay for CFLAR gene using HepaRG (AID 2283455)
Procedure, shortened: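 HepaRG, 48 h exposure, 8-pt conc-response (100 uM top, half-log), 0.5% DMSO vehicle, duplicates. CFLAR expression by qRT-PCR; ACTB/GAPDH/POLR2A normalization; gain or loss fit vs DMSO baseline.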

[6] = read-out: Forkhead box O1 (FOXO1), FOXO1 (gene 2308); assay: LTEA_HepaRG_FOXO1: Life Technologies and Expression Analysis (LTEA) Assay for Forkhead box O1 (FOXO1) using HepaRG (AID 2283456)
Procedure, shortened: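 Readout is FOXO1 transcript level by multiplexed qRT-PCR against three housekeeping genes, curve-fitted in both directions relative to 0.5% DMSO vehicle. Human HepaRG cultures received chemicals for 48 h, up to 100 uM in half-log steps.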

[7] = read-out: growth arrest and DNA damage 45 (GADD45A), GADD45A (gene 1647); assay: LTEA_HepaRG_GADD45A: Life Technologies and Expression Analysis (LTEA) Assay for growth arrest and DNA damage 45 (GADD45A) using HepaRG (AID 2283458)
Procedure, shortened: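 Differentiated HepaRG cells were exposed in duplicate for 48 h in serum-free induction medium to 8-point half-log concentrations up to 100 uM in 0.5% DMSO. GADD45A mRNA was measured by TaqMan qRT-PCR, normalized to ACTB, GAPDH and POLR2A, with bidirectional fitting versus DMSO.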

[8] = read-out: ABC Transporter (ABCB1), ABCB1 (gene 5243); assay: LTEA_HepaRG_ABCB1: Life Technologies and Expression Analysis (LTEA) Assay for ABC Transporter (ABCB1) using HepaRG (AID 2283460)
Procedure, shortened: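 Expression of ABCB1 was quantified by qRT-PCR against three housekeeping genes after human HepaRG cultures received test chemicals for 48 hours. Concentrations spanned eight half-log steps topping at 100 uM in 0.5% DMSO; gain or loss of signal was fitted relative to vehicle.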

[9] = read-out: growth arrest and DNA damage 45 (GADD45B), GADD45B (gene 4616); assay: LTEA_HepaRG_GADD45B: Life Technologies and Expression Analysis (LTEA) Assay for growth arrest and DNA damage 45 (GADD45B) using HepaRG (AID 2283461)
Procedure, shortened: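 HepaRG, ~100,000 cells/well, 48 h plating; serum-free induction medium; cpd 100 uM top, half-log x8, 0.5% DMSO, duplicate, 48 h; lysis in RLT, RNA isolation, qRT-PCR; norm ACTB/GAPDH/POLR2A; bidirectional fit vs DMSO.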

[10] = read-out: ABC Transporter (ABCB11), ABCB11 (gene 8647); assay: LTEA_HepaRG_ABCB11: Life Technologies and Expression Analysis (LTEA) Assay for ABC Transporter (ABCB11) using HepaRG (AID 2283463)
Procedure, shortened: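 ABCB11 transcript levels are read by Fluidigm TaqMan qRT-PCR after 48 h chemical treatment of human HepaRG cells. Concentrations span 100 uM downward in half-log steps with 0.5% DMSO; gain or loss is fitted against DMSO controls.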

[11] = read-out: ABC Transporter (ABCC2), ABCC2 (gene 1244); assay: LTEA_HepaRG_ABCC2: Life Technologies and Expression Analysis (LTEA) Assay for ABC Transporter (ABCC2) using HepaRG (AID 2283464)
Procedure, shortened: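 HepaRG, 48 h post-plating; serum-free induction medium; cpd 8-pt, 100 uM top, half-log, 0.5% DMSO, duplicate, 48 h. Readout: ABCC2 mRNA by qRT-PCR, norm. ACTB/GAPDH/POLR2A. Bidirectional fit vs DMSO baseline.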

[12] = read-out: Broad substrate specificity ATP-binding cassette transporter ABCG2 (Homo sapiens) (UniProt Q9UNQ0); assay: LTEA_HepaRG_ABCG2: Life Technologies and Expression Analysis (LTEA) Assay for ABC Transporter (ABCG2) using HepaRG (AID 2283465)
Procedure, shortened: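 Read-out is ABCG2 mRNA induction or loss quantified by qRT-PCR after 48 h chemical treatment of human HepaRG cells, normalized to three housekeeping genes. Concentrations reached 100 uM top in half-log steps; fitting was bidirectional against 0.5% DMSO.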

[13] = read-out: ATP-citrate lyase (ACLY), ACLY (gene 47); assay: LTEA_HepaRG_ACLY: Life Technologies and Expression Analysis (LTEA) Assay for ATP-citrate lyase (ACLY) using HepaRG (AID 2283466)
Procedure, shortened: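 HepaRG, 48 h exposure, 8-pt half-log dilutions (top 100 uM), 0.5% DMSO. Readout: ACLY mRNA, TaqMan qRT-PCR, housekeeping-normalized (ACTB/GAPDH/POLR2A). Bidirectional curve fit vs DMSO.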

[14] = read-out: Peroxisomal acyl-coenzyme A oxidase 1 (ACOX1) gene, ACOX1 (gene 51); assay: LTEA_HepaRG_ACOX1: Life Technologies and Expression Analysis (LTEA) Assay for Peroxisomal acyl-coenzyme A oxidase 1 (ACOX1) gene using HepaRG (AID 2283467)
Procedure, shortened: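 Measured by qRT-PCR against three housekeeping genes: ACOX1 transcript change in human HepaRG cells after 48 h dosing. Concentrations ran up to 100 uM in half-log steps. Curves were fitted bidirectionally relative to 0.5% DMSO.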

[15] = read-out: Alkaline Phosphatase, Placental (ALPP) gene, ALPP (gene 250); assay: LTEA_HepaRG_ALPP: Life Technologies and Expression Analysis (LTEA) Assay for Alkaline Phosphatase, Placental (ALPP) gene using HepaRG (AID 2283468)
Procedure, shortened: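 HepaRG, 48 h plating then 48 h dosing, serum-free induction medium, 0.5% DMSO. 8 conc, half-log, max 100 uM, duplicates. Endpoint: ALPP transcript by qRT-PCR, housekeeping-normalized; gain or loss fitted vs DMSO.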

[16] = read-out: Bcl-2 (BAD) gene, BAD (gene 572); assay: LTEA_HepaRG_BAD: Life Technologies and Expression Analysis (LTEA) Assay for Bcl-2 (BAD) gene using HepaRG (AID 2283469)
Procedure, shortened: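 BAD transcript change, measured by qRT-PCR against three housekeeping genes and fitted in both directions relative to 0.5% DMSO, after 48 h chemical treatment of human HepaRG liver cells at concentrations up to 100 uM.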

[17] = read-out: Bcl-2 (BAX) gene, BAX (gene 581); assay: LTEA_HepaRG_BAX: Life Technologies and Expression Analysis (LTEA) Assay for Bcl-2 (BAX) gene using HepaRG (AID 2283470)
Procedure, shortened: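 Differentiated human HepaRG cells, plated 48 h then switched to serum-free induction medium, were exposed 48 h to 8 half-log concentrations up to 100 uM in 0.5% DMSO; BAX mRNA measured by qRT-PCR, normalized to ACTB, GAPDH, POLR2A.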

[18] = read-out: Forkhead box O3 (FOXO3), FOXO3 (gene 2309); assay: LTEA_HepaRG_FOXO3: Life Technologies and Expression Analysis (LTEA) Assay for Forkhead box O3 (FOXO3) using HepaRG (AID 2283459)
Procedure, shortened: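 HepaRG, 48 h post-dose; 8 conc., half-log from 100 uM, 0.5% DMSO, duplicates; serum-free induction medium. Readout: FOXO3 mRNA, TaqMan qRT-PCR, housekeeping-normalized. Bidirectional curve fit vs DMSO baseline.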

[19] = read-out: ABC Transporter (ABCC3), ABCC3 (gene 8714); assay: LTEA_HepaRG_ABCC3: Life Technologies and Expression Analysis (LTEA) Assay for ABC Transporter (ABCC3) using HepaRG (AID 2283462)
Procedure, shortened: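 Human HepaRG, 48 h dosing, 8-pt half-log series from 100 uM, 0.5% DMSO vehicle, duplicates. ABCC3 mRNA by TaqMan qRT-PCR, housekeeping-normalized; bidirectional curve fit vs DMSO.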

Sequence of Broad substrate specificity ATP-binding cassette transporter ABCG2 (Homo sapiens) (Q9UNQ0 whole entry, looked up): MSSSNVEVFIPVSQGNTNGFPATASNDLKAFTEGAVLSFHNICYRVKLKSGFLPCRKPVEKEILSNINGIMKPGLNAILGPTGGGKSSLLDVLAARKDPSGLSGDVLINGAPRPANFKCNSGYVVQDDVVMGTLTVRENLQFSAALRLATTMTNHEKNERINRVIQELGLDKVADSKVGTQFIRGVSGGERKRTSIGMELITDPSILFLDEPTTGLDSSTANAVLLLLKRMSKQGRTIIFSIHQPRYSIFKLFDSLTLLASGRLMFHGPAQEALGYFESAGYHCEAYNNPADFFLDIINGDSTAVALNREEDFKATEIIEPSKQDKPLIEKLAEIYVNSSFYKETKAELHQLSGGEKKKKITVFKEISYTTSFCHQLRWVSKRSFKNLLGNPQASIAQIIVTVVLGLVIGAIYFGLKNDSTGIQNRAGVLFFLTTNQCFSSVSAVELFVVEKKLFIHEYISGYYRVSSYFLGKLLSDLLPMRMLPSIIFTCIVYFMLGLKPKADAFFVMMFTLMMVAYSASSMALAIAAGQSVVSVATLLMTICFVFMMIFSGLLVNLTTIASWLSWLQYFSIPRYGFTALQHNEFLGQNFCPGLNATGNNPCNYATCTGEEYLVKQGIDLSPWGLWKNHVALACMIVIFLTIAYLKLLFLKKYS

`Cc1nc(N(C)C)nc(OC(=O)N(C)C)c1C` was tested, and the outcome [1] was “inactive”, the outcome [2] was “inactive” and the outcome [3] was “inactive”. For the same compound, the AC50 [4] was 34.3 µM (active), the outcome [5] was “inactive” and the outcome [6] was “inactive”. For the same compound, the outcome [7] was “inactive”, the AC50 [8] was 9.92 µM (active) and the outcome [9] was “inactive”. The outcome [10] was “inactive”, the outcome [11] was “inactive” and the outcome [12] was “inactive”. For the same compound, the outcome [13] was “inactive”, the outcome [14] was “inactive” and the outcome [15] was “inactive”. The outcome [16] was “inactive” and the outcome [17] was “inactive”.

In the case of `CC(C)NC(=O)N1CC(=O)N(c2cc(Cl)cc(Cl)c2)C1=O`, the AC50 [1] is reported as 23.8 µM (active), the AC50 [2] is reported as 13.3 µM (active) and the AC50 [3] is reported as 17 µM (active). The AC50 [4] was 5.2 µM (active), the AC50 [5] was 20.2 µM (active) and the outcome [6] was “inactive”. For the same compound, the AC50 [8] was 3.58 µM (active), the AC50 [9] was 26.3 µM (active) and the outcome [10] was “inactive”. For the same compound, the outcome [11] was “inactive”, the AC50 [12] was 15 µM (active) and the outcome [13] was “inactive”. The AC50 [14] was 14.4 µM (active), the outcome [15] was “inactive” and the outcome [16] was “inactive”. For the same compound, the outcome [17] was “inactive”.

`CCOc1nc(F)cc2nc(S(=O)(=O)Nc3c(Cl)cccc3Cl)nn12` was tested, and the outcome [1] was “inactive”, the outcome [3] was “inactive” and the outcome [4] was “inactive”. For the same compound, the outcome [5] was “inactive”, the outcome [6] was “inactive” and the outcome [7] was “inactive”. The outcome [18] was “inactive”, the outcome [8] was “inactive” and the outcome [9] was “inactive”. For the same compound, the outcome [19] was “inactive”, the AC50 [10] was 41.7 µM (active) and the AC50 [11] was 7.91 µM (active). For the same compound, the outcome [12] was “inactive”, the outcome [13] was “inactive” and the outcome [14] was “inactive”. For the same compound, the outcome [15] was “inactive”, the outcome [16] was “inactive” and the outcome [17] was “inactive”.

For `COC(=O)NS(=O)(=O)c1ccc(N)cc1`, the outcome [1] was “inactive”, the outcome [2] was “inactive” and the outcome [3] was “inactive”. The outcome [4] was “inactive”, the outcome [5] was “inactive” and the outcome [6] was “inactive”. For the same compound, the outcome [7] was “inactive”, the outcome [18] was “inactive” and the outcome [8] was “inactive”. The outcome [9] was “inactive”, the outcome [10] was “inactive” and the outcome [11] was “inactive”. The outcome [12] was “inactive”, the outcome [13] was “inactive” and the outcome [14] was “inactive”. The outcome [15] was “inactive”, the outcome [16] was “inactive” and the outcome [17] was “inactive”.

In the case of `COCC(=O)N(c1c(C)cccc1C)C(C)C(=O)OC` (stereo not given), the outcome [1] is reported as “inactive”, the outcome [2] is reported as “inactive” and the outcome [3] is reported as “inactive”. For the same compound, the outcome [4] was “inactive”, the outcome [5] was “inactive” and the outcome [6] was “inactive”. For the same compound, the outcome [18] was “inactive”, the outcome [8] was “inactive” and the outcome [9] was “inactive”. The outcome [19] was “inactive”, the outcome [10] was “inactive” and the outcome [11] was “inactive”. The outcome [12] was “inactive”, the outcome [13] was “inactive” and the outcome [14] was “inactive”. The outcome [15] was “inactive”, the outcome [16] was “inactive” and the outcome [17] was “inactive”.

For `COc1cc(Cl)c(OC)cc1Cl`, the outcome [1] was “inactive”, the outcome [2] was “inactive” and the outcome [3] was “inactive”. For the same compound, the AC50 [4] was 27.9 µM (active), the outcome [5] was “inactive” and the outcome [6] was “inactive”. For the same compound, the outcome [18] was “inactive”, the outcome [8] was “inactive” and the outcome [9] was “inactive”. For the same compound, the outcome [10] was “inactive”, the outcome [12] was “inactive” and the outcome [13] was “inactive”. For the same compound, the outcome [14] was “inactive”, the outcome [15] was “inactive” and the outcome [16] was “inactive”. The outcome [17] was “inactive”.

For `CCSC(=O)N1CCCCCC1`, the outcome [1] was “inactive”, the outcome [2] was “inactive” and the outcome [3] was “inactive”. The outcome [4] was “inactive”, the outcome [5] was “inactive” and the outcome [6] was “inactive”. For the same compound, the outcome [18] was “inactive”, the outcome [8] was “inactive” and the outcome [9] was “inactive”. For the same compound, the outcome [10] was “inactive”, the outcome [11] was “inactive” and the outcome [12] was “inactive”. The outcome [13] was “inactive”, the outcome [14] was “inactive” and the outcome [15] was “inactive”. The outcome [16] was “inactive” and the outcome [17] was “inactive”.
